# Bioassay records: PubChem, several laboratories
# PTK2B oligo ant: Pyk2 (human) oligomerization antagonism; hit rate 0.83% among 99,000; z-score (the deposit names both 25 µM and 10 µM); Q14289; Q293 cells, Pyk2 FERM NanoBiT luminescence; active compounds read low;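 active means Z-score of -3 or lower, scaled per plate to the spread of control and sample wells; inactive means z-score above -3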;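 further: negative z-score means lost luminescence so less FERM oligomerization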
# CD11b adhes inh: CD11b/CD18-fibrinogen binding inhibition; P05107+P11215; K562 CD11b/CD18 adhesion to fibrinogen, ATPlite luminescence; Mn2+ added to activate the integrin; inhibition, % at 10 µM; hit rate 0.54% among 93,000;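 active means primary inhibition of 50% or more at 10 µM, then 40% or more on retest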
# Target sequence (P05107 whole entry, looked up, other chains not shown): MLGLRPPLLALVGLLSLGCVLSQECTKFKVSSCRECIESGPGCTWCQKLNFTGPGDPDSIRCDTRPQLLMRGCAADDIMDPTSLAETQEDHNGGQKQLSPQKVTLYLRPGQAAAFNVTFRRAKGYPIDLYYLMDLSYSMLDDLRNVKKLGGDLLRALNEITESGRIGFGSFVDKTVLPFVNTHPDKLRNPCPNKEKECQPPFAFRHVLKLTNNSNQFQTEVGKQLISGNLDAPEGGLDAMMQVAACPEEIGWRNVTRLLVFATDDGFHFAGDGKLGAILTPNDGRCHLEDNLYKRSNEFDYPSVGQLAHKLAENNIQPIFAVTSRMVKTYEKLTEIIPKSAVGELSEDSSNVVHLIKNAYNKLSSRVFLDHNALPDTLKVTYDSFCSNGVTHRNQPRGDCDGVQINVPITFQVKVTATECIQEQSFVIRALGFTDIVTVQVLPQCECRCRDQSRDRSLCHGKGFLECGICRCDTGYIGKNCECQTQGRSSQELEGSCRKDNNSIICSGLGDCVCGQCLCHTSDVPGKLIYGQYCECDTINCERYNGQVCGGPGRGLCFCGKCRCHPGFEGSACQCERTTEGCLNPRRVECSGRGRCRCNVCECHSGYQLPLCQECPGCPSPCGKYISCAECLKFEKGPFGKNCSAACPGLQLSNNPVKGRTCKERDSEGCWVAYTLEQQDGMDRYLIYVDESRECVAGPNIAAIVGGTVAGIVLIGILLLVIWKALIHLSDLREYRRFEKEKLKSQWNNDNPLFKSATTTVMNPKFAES
# Mac1 fbg enh: enhancers of human CD11b/CD18 binding to fibrinogen. P05107+P11215. K562 CD11b/CD18 adhesion to fibrinogen, ATPlite luminescence. activation, % at 10 µM. hit rate 0.07% among 93,000;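 active means 10 µM primary screen giving 50% or more activity, confirmed by 40% or more on retest at that dose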
# Ec RNAP inh: blocks E. coli RNA polymerase transcription; AID 559; hit rate 0.2% among 62,000; P0A8V2; fluorescence transcription assay; inhibition, %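 (tested at 10 µM)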; in the data active means inhibition above about 20%;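 further: 0% = enzyme without compound and 100% = no enzyme blank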
# Cav32 inh: human Cav3.2 channel inhibition, primary screen; hit rate 4% among 100,000; B-score at 10 µM; O95180; Cav3.2-expressing cells, Fluo-4 calcium fluorescence FDSS; active compounds read low;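 active means single-dose well whose peak fluorescence ratio is a statistical outlier from its plate by either plate-standardised score or position-corrected B-score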
# The depositor's hits bear a star; nt = no result given. This is a sample that favours compounds with a hit; in the whole collection about 4.2% have one here.
SMILES,PTK2B oligo ant,CD11b adhes inh,Mac1 fbg enh,Ec RNAP inh,Cav32 inh
COC(=O)C1=C(N)c2c(F)cccc2C1(C#N)c1ccc(F)cc1 (configuration not stated),-2.05,3.9,-1.1,nt,-5.65*
CCOC(=O)C/C(C)=N/NC(=O)C1CC1(c1ccccc1)c1ccccc1 (configuration not stated),nt,-7.9,-0.1,nt,nt
CN(C)c1oc(-c2ccccc2Cl)nc1P(=O)(c1ccccc1)c1ccccc1,-1.75,8.2,0.7,nt,-7.28*
CCCC[C@@H]1CNC(=O)C(=O)N1CCc1cccc2ccccc12,nt,nt,nt,nt,0.0133
O=C(Nc1cccc(Cl)c1)N1CCN2C(=O)c3ccccc3C12c1ccccc1 (configuration not stated),-3.2*,nt,nt,nt,-6.64*
CCOc1ccc(OCc2ccc(C(=O)N3CCc4ccccc4C3)o2)cc1,-0.18,nt,nt,nt,-2.78*
COc1ccc(O)c(C(=O)c2cnc3onc(C)c3c2)c1,-2.19,3.1,-5.7,10.2,-1.8
c1ccc(Cn2nnnc2C(c2ccccc2)N2CCN(c3nc4ccccc4s3)CC2)cc1 (configuration not stated),-4.06*,10.0,-5.0,5.7,-0.0346
COCC(=O)n1nc(NCc2ccc(OC)cc2)nc1NCc1ccc(OC)cc1,0.34,-23.2,-5.4,8.7,-8.92*
Cn1c(C(=O)N2CCCCCC2)cc2c(=O)n(C)c3ccccc3c21,nt,-5.4,3.6,1.4,0.395
COc1ccccc1OCCN1C(=O)S/C(=C\c2ccco2)C1=O,0.26,-1.1,-4.2,nt,-6.47*
COc1ccc(C2Nc3ccccc3C(=O)N2Cc2ccco2)cc1COc1ccc(F)cc1 (configuration not stated),-2.38,nt,nt,nt,-7.03*
COc1ccc(Cl)cc1C(=O)NC(=S)Nc1cc(-c2nc3ccccc3[nH]2)ccc1C,0.62,nt,nt,nt,-4.79*
Cc1ccc(-c2cn3cccnc3n2)cc1NC(=O)c1cccs1,nt,19.5,-2.9,nt,nt
COc1cc(CNC(C)(C)C)cc(Br)c1OCc1cccs1,nt,-5.3,-4.2,nt,nt
COc1ccccc1C(c1nnnn1Cc1ccccc1)N1CCN(C2CCCC2)CC1 (configuration not stated),-0.74,nt,nt,nt,1.47
CC(C)CCn1c(N2CCc3ccccc3C2)nc2c1c(=O)[nH]c(=O)n2C,nt,nt,nt,nt,-0.881
CCOC(=O)c1c(C)[nH]c(C(=O)COC(=O)CN2C(=O)C3CCCCC3C2=O)c1C (configuration not stated),-0.28,-8.9,-1.4,nt,-0.0212
CCc1nnc(NC(=O)c2ccc(S(=O)(=O)N(CC)Cc3ccccc3)cc2)o1,-1.38,-10.7,1.4,-7.3,-4.45*
CCCOc1ccc(C(=O)NNC(=S)NC(=O)c2cc(-c3ccc(Cl)cc3)nc3ccccc23)cc1,-0.64,nt,nt,nt,-6.73*
O=C(CSc1nnnn1-c1ccc(F)cc1)Nc1nc2ccccc2s1,0.36,nt,nt,nt,-0.737
CCc1ccccc1NC(=O)/C(=C/c1ccco1)c1ccccc1,-0.28,14.7,-1.7,nt,-5.54*
COc1ccc(OCc2nnc3n2N=C(c2ccc(OC)cc2)CS3)cc1,nt,-7.4,6.2,1.3,-7.58*
COC(=O)Cc1c[nH]c2cccc(OCC(O)CN(Cc3ccc([N+](=O)[O-])cc3)C(C)(C)C)c12 (configuration not stated),-0.89,5.6,5.4,nt,-6.37*
Cn1c(=O)c2c(nc(NCc3ccc4c(c3)OCO4)n2Cc2ccc(F)cc2)n(C)c1=O,-2.92,-28.4,11.2,5.5,-4.31*
SMILES,PTK2B oligo ant,CD11b adhes inh,Mac1 fbg enh,Ec RNAP inh,Cav32 inh
C[C@H](NC(=O)c1[nH]cnc1C(=O)Nc1ccc(CNC(=O)OC(C)(C)C)cc1)C(=O)OC(C)(C)C,nt,nt,nt,nt,0.664
O=C(Nc1ccc(Cc2ccncc2)cc1)c1ccc(S(=O)(=O)N2CCOCC2)cc1,-1.7,92.8*,-10.3,5.9,-0.423
N#CC1=C(N)NC(SCc2ccc(Cl)cc2)=C(C#N)C12CCCCC2,-0.86,85.3,-9.5,0.9,-4.11*
COC(=O)C1=C(C(=O)OC)[C@@H]2Nc3ccccc3[C@@]23C[C@@H](C(=O)OC)N(C(=O)c2cccs2)C3=N1,nt,nt,nt,nt,-0.155
Cc1cc(=O)oc2c1ccc1oc(/C(=N/O)c3ccccc3)c(C)c12,-3.69*,nt,nt,7.7,-0.0173
COc1ccc(OC2C(=O)N(Cc3ccc(F)cc3)C2c2cc(OC)c(OC)c(OC)c2)cc1 (configuration not stated),nt,-5.2,1.5,nt,nt
COC(=O)c1ccccc1NC(=O)Cn1c(-c2nonc2N)nc2ccccc21,0.12,-2.2,0.7,2.5,nt
CCC1=C(OC(=O)N(CC)CC)N2C(=O)OC(=NCCc3c[nH]c4ccccc34)[C@]2(Cc2ccccc2)[C@H]2C1=CC[C@H]1C(=O)NC(=O)[C@H]12,nt,nt,nt,nt,-2.2
C=CCOc1c(Br)cc(CNc2nccs2)cc1OC,-0.32,nt,nt,nt,-7.88*
CCOC(=O)N1CCN(C(=O)/C(=C/c2ccc(Br)cc2)NC(=O)c2ccc(OC)cc2)CC1,-0.48,nt,nt,nt,nt
CCO[C@H]1OC(C(=O)N2CCOCC2)=C[C@@H](c2coc3ccccc3c2=O)[C@@H]1CCCO,nt,nt,nt,nt,-0.0457
Cc1ccc(C(=O)Nc2ccccc2C(=O)N2CC3(C)CC2CC(C)(C)C3)cc1 (configuration not stated),-0.53,-35.9,-0.8,nt,-5.93*
c1ccc(-c2noc(CSc3nnnn3C3CCCCC3)n2)cc1,0.59,nt,nt,2.0,-5.67*
Cc1ccc2[nH]c3c(N4CCN(Cc5ccc6c(c5)OCO6)CC4)ncnc3c2c1,nt,90.9*,-7.0,12.5,nt
Cc1cc(C(F)(F)F)c2c(N)c(C(=O)Nc3cc(C)on3)sc2n1,-0.06,-7.8,17.3,-4.2,1.2
COc1ccc(-c2csc(NC(C)c3nc4cc(C(F)(F)F)ccc4n3CCOCCO)n2)cc1 (configuration not stated),nt,nt,nt,nt,-1.29
O=C(CN(C(=O)Cn1nnc(-c2ccccc2F)n1)c1cccc2c1CCCC2)NCc1ccccc1,-1.42,-4.0,5.4,nt,-6.08*
COc1ccc(Cl)cc1NC(=O)C(C)N(C)Cc1ccc(C(F)(F)F)cc1 (configuration not stated),nt,32.2,-1.7,nt,nt
Cc1cc2cc(CCNC(=O)c3c(-c4ccccc4Cl)noc3C)c(=O)[nH]c2cc1C,nt,-3.3,-0.1,9.4,-3.72*
N#C/C(=C\c1ccc(N2CCOCC2)o1)c1nc2ccccc2[nH]1,1.74,nt,nt,nt,-5.84*
CCN(CC)S(=O)(=O)c1ccc2c(c1)C(=NO)c1cc(S(=O)(=O)N(CC)CC)ccc1-2,-3.01*,nt,nt,nt,-5.75*
COc1ccc(C2(O)CCN(CC(=O)Nc3nccs3)CC2)c(OC)c1,0.37,-4.2,1.6,4.7,-4.66*
O=C(Nc1nc(-c2cccs2)cs1)c1ccc(S(=O)(=O)N2CCCCC2)cc1,nt,35.6,2.8,10.5,-6.09*
CCOC(=O)c1c(-c2ccc(C)o2)csc1NC(=O)COC(=O)c1ccc(NC(N)=O)cc1,-1.14,20.4,53.6,nt,0.225
Clc1ccc(-c2cn3c(n2)-c2ccccc2C3)cc1Cl,-0.41,59.7,0.1,nt,nt
CCCCc1ccc(-c2c(C#N)c(N)nc3c2CCCC3)s1,0.86,nt,nt,nt,-0.953
